According to PubChem BioAssay (Tox21):
Inconclusive results are not listed. Values without a mark were called inactive. The source made the active and inactive calls. Calls come from the whole dose curve; as a rule, active = well fitted cell-killing curve with a large enough effect in the repeat runs; inconclusive = weak or mixed curves, or effect the other way; inactive = flat fitted curve, though single readings scatter.

test: qHTS assay to identify small molecule agonists of the estrogen receptor beta (ER-beta) signaling pathway - cell viability counter screen (AID 1259380); conditions: ER-beta-bla HEK293T viability, CellTiter-Glo luminescence, 16 h; series mostly up to 92.4 µM; activity change, negative = cytotoxicity: at the top concentration; note: nearly all actives have a fitted effect of over 30% in size
Source text: National Center for Advancing Translational Sciences [NCATS]
NIH Chemical Genomics Center [NCGC]
U.S. Environmental Protection Agency [EPA]
National Institutes of Environmental Health Sciences [NIEHS]
National Toxicology Program [NTP]
U.S. Food and Drug Administration [FDA]
Estrogen receptor (ER), a nuclear hormone receptor, plays an important role in development, metabolic homeostasis and reproduction. Two subtypes of ER, ER-alpha and ER-beta, have similar expression patterns with some uniqueness in both types. Endocrine disrupting chemicals (EDCs) and their interactions with steroid hormone receptors like ER causes disruption of normal endocrine function. To identify the compounds that activate ER signaling, an ER beta-UAS-bla GripTite cell line (Life Technologies, Madison, WI, USA) containing a beta-lactamase reporter gene under the control of an UAS response element was used to screen Tox21 10K compound library. The cytotoxicity of the Tox21 compound library against the ER-beta-bla cell line was tested in parallel by measuring the cell viability using CellTiter-Glo assay in the same wells.
Tox21 Assay Protocol Summary:
ER-beta-UAS-bla HEK293T cells were dispensed at 2,000 cells/5 uL of assay medium containing 2% charcoal stripped FBS per well into black wall/clear-bottom 1536-well plates using a Multidrop Combi (ThermoFisher Scientific, Waltham, MA) dispenser. After the assay plates were incubated at a 37C and 5% CO2 for 6 hr, 23 nL of compounds dissolved in DMSO, positive controls or DMSO only was transferred to the assay plate by a Pintool station (Kalypsys, San Diego, CA). The plates were incubated at 37C and 5% CO2 for 16 hr. Then 1 uL of LiveBLAzerTM B/G FRET substrate was added using a BioRAPTR FRD (Flying Reagent Dispenser, Aurora Discovery, San Diego, CA) and then the plates were incubated at room temperature for 2 hours, and fluorescence intensity was measured by an Envision plate reader (PerkinElmer, Shelton, CT). For cell viability readout that measures cytotoxicity, 4 uL/well of CellTiter-Glo reagent was added into the assay plates using a FRD. After 30 min incubation at room temperature, the luminescence intensity in the plates was measured using a ViewLux (PerkinElmer) plate reader.
% is set by controls: 0 for no effect and ±100 for the full control effect; potency is the fitted concentration of half-maximal effect.

First: CCSC(=O)N(CC)C1CCCCC1
Second: CCCSC(=O)Cl
The “activity change, negative = cytotoxicity” value of the first is higher: 1.57% for the first, -2.48% for the second.

Compared with `COC(=O)c1ccccc1S(=O)(=O)NC(=O)Nc1nc(C)cc(C)n1`, `CCC(=O)c1ccccc1` is lower in “activity change, negative = cytotoxicity” value: 9.6% for the first, 3.11% for the second.

Compared with `CCCCc1ccc(O)cc1`, `CC(C1CC1)C(O)(Cn1cncn1)c1ccc(Cl)cc1` (stereo not given) is lower in “activity change, negative = cytotoxicity” value: 0.469% for the first, -14% for the second.

Going from `CSc1nc(N=[N+]=[N-])nc(NC(C)C)n1` to `CC1=NNC(=O)N(/N=C/c2cccnc2)C1`, the “activity change, negative = cytotoxicity” value rises from -0.0136% to 2.02%.

Compared with `O=C1OC(=O)C2C1C1(Cl)C(Cl)=C(Cl)C2(Cl)C1(Cl)Cl` (stereo not given), `O=[N+]([O-])c1cc(Cl)c(Cl)c(Cl)c1` is higher in “activity change, negative = cytotoxicity” value: -0.111% for the first, 3.25% for the second.

Going from `CC1(C)CON(Cc2ccccc2Cl)C1=O` to `CNC(=O)Oc1ccccc1C1OCCO1`, the “activity change, negative = cytotoxicity” value rises from 0.628% to 1.99%.

First: [O]=[Cd]
Second: CC(=O)C(Cl)Cl
The “activity change, negative = cytotoxicity” value of the first is lower: -2.62% for the first, 0.247% for the second.

Compared with `C#CCN1C(=O)COc2cc(F)c(N3C(=O)C4=C(CCCC4)C3=O)cc21`, `OC(Cn1cncn1)(c1ccc(F)cc1)c1ccccc1F` (stereo not given) is lower in “activity change, negative = cytotoxicity” value: 3.73% for the first, -10.7% for the second.

Going from `CN/C(=N\[N+](=O)[O-])NCC1CCOC1` (stereo not given) to `CCCCN(CCCCO)N=O`, the “activity change, negative = cytotoxicity” value falls from 11% to 7.34%.

Going from `CCCCCCI` to `CCCCCCBr`, the “activity change, negative = cytotoxicity” value falls from 3.25% to 2.58%.

Going from `OCCBr` to `c1cc[c]([Hg][c]2ccccc2)cc1`, the “activity change, negative = cytotoxicity” value falls from -0.137% to -4.92%.

Compared with `C[C@@H]1CN(C2CCC(C#N)(c3ccc(F)cc3)CC2)CC[C@]1(C(=O)O)c1ccccc1` (stereo not given in full), `O=C1OC(CCN2CCCCC2)OC1(c1ccccc1)c1ccccc1` (stereo not given) is lower in “activity change, negative = cytotoxicity” value: 5.02% [at 42.5 µM] for the first, 1.07% [at 42.5 µM] for the second.

First: CNCC(=O)c1ccc(O)c(O)c1
Second: Fc1cc(Br)ccc1CBr
The “activity change, negative = cytotoxicity” value of the first is higher: 1.12% [at 42.5 µM] for the first, 0.561% [at 42.5 µM] for the second.

Going from `NC1=NC(=O)C(c2ccccc2)O1` (stereo not given) to `CCc1cc2c(s1)-n1c(C)nnc1CN=C2c1ccccc1Cl`, the “activity change, negative = cytotoxicity” value rises from 0.826% [at 42.5 µM] to 0.938% [at 42.5 µM].

Compared with `ClCCCN1CCN(c2cccc(Cl)c2)CC1`, `CN1CCN(C(=O)O[C@H]2c3nccnc3C(=O)N2c2ccc(Cl)cn2)CC1` is higher in “activity change, negative = cytotoxicity” value: -11.6% [at 42.5 µM] for the first, 2.35% [at 42.5 µM] for the second.

First: CC(C)(C)NCC(O)c1cc(Cl)c(N)c(Cl)c1 (stereo not given)
Second: Cc1ncc(CNC(=O)N(CCCl)N=O)c(N)n1
The “activity change, negative = cytotoxicity” value of the first is lower: 1.3% [at 42.5 µM] for the first, 2.77% [at 42.5 µM] for the second.

Going from `Cc1ncc2n1-c1ccc(Cl)cc1C(c1ccccc1F)=NC2` to `O=C(O)c1ccc2[nH]cc(CCCCN3CC=C(c4ccccc4)CC3)c2c1`, the “activity change, negative = cytotoxicity” value falls from 7.98% [at 42.5 µM] to -14.2% [at 42.5 µM].

First: O=C1OC(c2ccc(O)c(S(=O)(=O)O)c2)(c2ccc(O)c(S(=O)(=O)O)c2)c2c(Br)c(Br)c(Br)c(Br)c21
Second: CCS(=O)(=O)C(C)(C)S(=O)(=O)CC
The “activity change, negative = cytotoxicity” value of the first is higher: 12.1% [at 42.5 µM] for the first, 7.1% [at 42.5 µM] for the second.

In the case of `COC(=O)C1=CCCN(C)C1`, the “activity change, negative = cytotoxicity” value is reported as -0.258% [at 42.5 µM].

In the case of `C1CCC(C2CCCCC2)CC1`, the Potency is reported as 38.6 µM (active).
For `N#CC(CCc1ccc(Cl)cc1)(Cn1cncn1)c1ccccc1` (stereo not given), the Potency was 68.6 µM (active).

`O=C1c2ccccc2C(=O)c2ccccc21` showed an activity change, negative = cytotoxicity of 3.21% [at 19 µM].
